mHTT CaM bind: disrupts binding of mutant huntingtin to calmodulin | AID 1671202 | inhibition, % at 15 µM | P42858 | 190,000 tested, 3.6% active | AlphaScreen His-mHTT/GST-CaM binding, luminescence;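 further: 0% = both proteins with DMSO and 100% = one protein alone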
Pf apPOL inh: Pf-apPOL DNA polymerase inhibition; Recombinant Pf-apPOL, molecular beacon fluorescence, 1.5 h; inhibition, % at 10 µM; 210,000 tested, 0.25% active
An asterisk follows results filed as active. The list is not random: actives were taken first. Their share in the collection is about 3.5%. No stated cut-off is given here; in the data, active means inhibition above about 50%; inactive means the rest.

Fc1cccc(Cl)c1C1Nc2cccc3cccc(c23)N1 was read as mHTT CaM bind 48.6.
Screening O=C(CSc1nccn1-c1cccc(Cl)c1)Nc1cc(C(F)(F)F)ccc1Cl returned mHTT CaM bind 13.0 and Pf apPOL inh -5.4.
`COc1cccc(C2Oc3c(OC)cccc3C3CC(c4cccs4)=NN32)c1` (centres undefined) gave mHTT CaM bind 42.0 and Pf apPOL inh -16.6.
Screening Oc1ccc(Br)c(C(Nc2ccccn2)c2ccc3cccnc3c2O)c1 (centres undefined) returned mHTT CaM bind 100.0* and Pf apPOL inh -3.8.
CC(C)CN(CC(C)C)S(=O)(=O)N1CCC(C(=O)NC2CCCCCC2)CC1 was read as mHTT CaM bind -9.0 and Pf apPOL inh -11.7.
Screening Oc1ccccc1C=Nc1cccc(N=Cc2ccccc2O)c1 returned mHTT CaM bind 71.0* and Pf apPOL inh -3.1.
`COc1ccc(C(=O)N2CCc3cn(C)c4cccc(c34)C2)cc1` gave mHTT CaM bind 55.1* and Pf apPOL inh -1.5.
Screening CCSc1ccc(C(=O)Nc2ccc(Cc3ccncc3)cc2)cc1[N+](=O)[O-] returned mHTT CaM bind 6.9 and Pf apPOL inh -7.7.
`CCc1ccccc1NC(=O)C1c2cc(OC)c(OC)cc2C(=O)N2CCc3ccccc3C12` (centres undefined) gave mHTT CaM bind 63.0* and Pf apPOL inh -2.5.
Screening CCNc1cc(N2CCCC(CCC(=O)Nc3ccc4c(c3)OCCO4)C2)ncn1 (centres undefined) returned mHTT CaM bind 18.8 and Pf apPOL inh -5.2.
N#Cc1c(Cl)cccc1Oc1ccc(S(=O)(=O)NNc2c(Cl)cncc2Cl)cc1 was read as Pf apPOL inh 5.8.
Nc1ccc([N+](=O)[O-])cc1C(=O)O was read as mHTT CaM bind 12.1 and Pf apPOL inh -4.1.
COc1ccc(-c2nc3ccc(C)cn3c2NC(=O)C2CCCCC2)cc1OC was read as mHTT CaM bind 36.3 and Pf apPOL inh 3.3.
COc1cc(C(c2c[nH]c3ccccc23)c2c[nH]c3ccccc23)ccc1O was read as mHTT CaM bind 100.3* and Pf apPOL inh 6.1.
For Cn1c(C2CCN(C(=O)Cc3cccc(Cl)c3)C2)nc2ccncc21 (centres undefined) the results were mHTT CaM bind 3.8 and Pf apPOL inh -7.7.
`O=C(Nc1ccc(I)cc1Cl)c1ncn[nH]1` gave mHTT CaM bind 96.1* and Pf apPOL inh -6.5.
Screening O=C1C=CC(=O)C(c2cccc(C(F)(F)F)c2)=C1 returned mHTT CaM bind 74.0* and Pf apPOL inh -1.6.
CCNC(=O)C1CCC(c2cccc(C)c2)N(C(=O)c2ccc(Cl)cc2)C1 (centres undefined) was read as mHTT CaM bind 24.6 and Pf apPOL inh 1.4.
For COc1ccc(C(=O)N2CCN(c3ccccc3OC)C(=O)C2C)cc1 (centres undefined) the results were mHTT CaM bind 3.3 and Pf apPOL inh -2.7.
Screening Fc1ccc(NCc2nc3ccccc3n2Cc2ccccc2)cc1 returned mHTT CaM bind 50.0* and Pf apPOL inh 0.0.
`O=C(Nc1ccc(Cl)cc1)C1CCCN(c2ncc(-c3ccccc3)cn2)C1` (centres undefined) gave mHTT CaM bind -8.3 and Pf apPOL inh 1.6.
O=C(c1cccnc1)N1CCCC(c2nc(-c3ccccc3)n[nH]2)C1 (centres undefined) was read as mHTT CaM bind -1.0 and Pf apPOL inh -2.3.
For O=C1/C(=C/c2ccc([N+](=O)[O-])cc2)C=C(c2ccccc2)N1c1ccc(O)cc1 the results were mHTT CaM bind 59.0* and Pf apPOL inh 1.5.
For O=C(CSc1ccc(F)cc1)Nc1nnc(Cc2cccs2)o1 the results were mHTT CaM bind 32.7 and Pf apPOL inh -12.0.
Screening Nc1nnc(SCc2csc(C=O)c2)s1 returned mHTT CaM bind -5.5.
`Cc1cccc(C(=O)N2CCC(c3noc(-c4cccc(C)c4)n3)CC2)c1` gave mHTT CaM bind 21.9 and Pf apPOL inh 3.5.
For COc1cc(S(=O)(=O)Nc2cccc(C(=O)O)c2)c(OC)cc1C the results were mHTT CaM bind -12.0 and Pf apPOL inh -7.1.
CCCN1CCN(c2ncc3c(n2)CCN(Cc2cccc(OC)c2)C3)CC1 was read as mHTT CaM bind 9.0 and Pf apPOL inh -2.5.
COc1ccc(C(=O)Nc2nnc(-c3ccccc3)o2)cc1OC was read as mHTT CaM bind 12.0 and Pf apPOL inh -4.1.
For O=C(O)c1cc(Br)cc2c1NC(c1ccc(F)cc1)C1CC=CC21 (centres undefined) the results were mHTT CaM bind 95.0* and Pf apPOL inh 8.1.
`Cc1ccccc1-n1[nH]c2c3c(ccc2c1=O)C(=O)c1ccccc1C3=O` gave mHTT CaM bind 13.0 and Pf apPOL inh -0.5.
O=C(NCCCn1ccnc1)c1cc(-c2ccc(Cl)s2)nc2ccccc12 was read as mHTT CaM bind 50.0* and Pf apPOL inh 2.6.
Screening O=C(Nc1ccccc1)c1ccnc(N2CCNC(c3ccccc3)C2)c1 (centres undefined) returned mHTT CaM bind 17.9 and Pf apPOL inh -1.8.
Screening O=C(Nc1ccc(F)c(Cl)c1)c1cc(S(=O)(=O)NCCc2ccccc2)ccc1F returned mHTT CaM bind 76.0* and Pf apPOL inh -6.2.
COc1ccccc1C1=NOC(C(=O)Nc2ccc(C#N)cc2)C1 (centres undefined) was read as mHTT CaM bind -3.6 and Pf apPOL inh -2.6.
`COc1ccc(-c2[nH]n(-c3nc4ccccc4s3)c(=O)c2C=NCc2ccccn2)cc1` gave mHTT CaM bind 84.0* and Pf apPOL inh -5.9.
For Cc1nn(-c2ccc(C(=O)N3CCN(c4ccccn4)CC3)cc2)c2c1C(=O)CCC2 the results were mHTT CaM bind 13.5 and Pf apPOL inh 1.1.
Screening O=C(O)C1C2C=CC3(CN(Cc4ccccc4Cl)C(=O)C13)O2 (centres undefined) returned mHTT CaM bind 26.0 and Pf apPOL inh -7.4.
For NC(N)=NN=C(/C=C/c1ccc([N+](=O)[O-])o1)/C=C/c1ccc([N+](=O)[O-])o1 the results were mHTT CaM bind 99.6*.
Screening O=C(Cc1ccc(F)cc1)Nc1ncc([N+](=O)[O-])s1 returned mHTT CaM bind 8.7 and Pf apPOL inh -6.3.
`Cc1nccn1CC1CCN(C(=O)COc2ccc(Cl)cc2Cl)CC1` gave mHTT CaM bind -13.4 and Pf apPOL inh -1.4.
CCC(Sc1nc2ccccc2s1)C(=O)Nc1ccc(C(C)=O)cc1 (centres undefined) was read as mHTT CaM bind 14.7 and Pf apPOL inh -1.4.
Screening COc1cc(OC)c(CNc2ccc3cn[nH]c3c2)cc1Br returned mHTT CaM bind 54.6* and Pf apPOL inh -2.9.
COc1ccc(Cl)cc1N(CC(=O)Nc1ccc(C)cc1C)S(C)(=O)=O was read as mHTT CaM bind 3.0 and Pf apPOL inh -4.5.
COCCn1cc2c3c(cccc31)CN(C(=O)NCc1ccc(OC)cc1)CC2 was read as mHTT CaM bind 8.7 and Pf apPOL inh 2.1.
For CCc1ccc(C2=Cc3ccccc3C(CC(=O)C3CC3)N2c2ccc(-c3cncnc3)cc2)cc1 (centres undefined) the results were mHTT CaM bind 100.1* and Pf apPOL inh -2.1.
O=C(c1cnn(-c2ccccc2)n1)N1CCN(Cc2nc3ccccc3[nH]2)CC1 was read as mHTT CaM bind 7.0 and Pf apPOL inh -14.1.
For CCOc1cc(-c2cc(OC)c(OC)c(OC)c2)cc(=O)c2c(C)oc(C)c12 the results were mHTT CaM bind 37.0 and Pf apPOL inh 2.4.
